Screens as filed in PubChem BioAssay.
PI5P4K alpha inh: inhibitors of human PI5P4K alpha | PI5P4Kalpha enzyme, ADP-Glo luminescence, 60 min; active compounds read low | P48426 | max response, % | 1.2% of 330,000 active | AID 652105; active means max response of -50% or lower; inconclusive means between -30% and -50%; inactive means -30% or higher; further: value at the top dose of about 77 µM; on the % scale 0 is the no-effect control and ±100 the full control effect
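Reactions run in 0.038 M HEPES pH 7.4, 0.28 mM EGTA, 0.1% CHAPS and 5% DMSO, with PI5P4Kalpha, substrate, compound and 5 microM ATP final, one hour at room temperature. Readout is ADP-Glo luminescence.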
LDHA inh: blocks human lactate dehydrogenase A. activity change, % (values are at about 110 or 230 µM). purified LDHA, NADH/diaphorase-resazurin fluorescence; active compounds read low. AID 1347041. 0.15% of 480,000 active. P00338; in the data active means activity change below about -30%; inconclusive means mostly about -25% to -30%;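 further: plate controls were DMSO wells for no effect and wells without enzyme for full effect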
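LDH5 2 nM; NADH 0.06 mM, pyruvate 0.2 mM; 200 mM Tris pH 7.4, EDTA, Tween-20; 5 min RT. Detection: diaphorase 0.133 mg/mL + resazurin 37 µM, fluorescence ex540/em590 at 0 and 20 min; normalized to enzyme-free and DMSO wells.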
D3 ag: activates the human D3 dopamine receptor; P35462; D3R DiscoveRx beta-arrestin cells, luminescence, 90 min; max activation, %; 0.58% of 410,000 active; AID 652048; in the data active means max activation above about 30%; further: 0% is about no effect
Target sequence (P35462 whole entry, looked up): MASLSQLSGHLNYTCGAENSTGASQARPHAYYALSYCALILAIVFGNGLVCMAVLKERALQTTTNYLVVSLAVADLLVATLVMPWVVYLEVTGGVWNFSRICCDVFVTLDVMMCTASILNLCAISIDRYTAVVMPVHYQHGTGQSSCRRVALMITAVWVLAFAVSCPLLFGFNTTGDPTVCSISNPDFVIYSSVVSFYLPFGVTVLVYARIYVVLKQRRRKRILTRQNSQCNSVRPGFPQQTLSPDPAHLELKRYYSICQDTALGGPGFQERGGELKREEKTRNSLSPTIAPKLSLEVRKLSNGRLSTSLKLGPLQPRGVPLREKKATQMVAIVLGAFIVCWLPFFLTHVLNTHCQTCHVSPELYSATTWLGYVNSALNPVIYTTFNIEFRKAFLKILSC
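Agonist-mode cell screen: cells plated at 1500/well and incubated overnight at 37 °C, then exposed to library compounds for 90 min at 37 °C. Detection reagent was added for 30–60 min at room temperature, and luminescence was read.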
PI4K2A block: PI4K2A (human) kinase inhibition; purified PI4K2A, ADP-Glo luminescence, 1 h; active compounds read low; activity change, negative = inhibition, % at 76.9 µM; AID 1346378; 0.13% of 420,000 active; Q9BTU6; in the data active means activity change below about -50%; inconclusive means mostly about -30% to -49%;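 further: -100% = wells without enzyme as full effect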
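In this quantitative HTS, ADP production by PI4K2A was quantified luminescently after 1 h at ambient temperature; 100 microM adenosine served as plate-quality control.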
DRD3 antagonist: D3 dopamine receptor (human) antagonism; P35462; max response, negative = inhibition, %; D3R cells, DiscoveRx beta-arrestin luminescence, antagonist mode; active compounds read low; 2.5% of 360,000 active; in the data active means max response below about -50%; inconclusive means no clear call, values can overlap the other calls; further: on the % scale 0 is the no-effect control and ±100 the full control effect
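Cells expressing the human receptor were seeded at 1500 cells/well, incubated overnight at 37 degrees C in 5% CO2, then exposed to library compounds with dopamine controls for 90 minutes at 37 degrees C before luminescent detection.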
An asterisk follows results filed as active; ? = inconclusive; nt = not tested or not shown. Rows were chosen to be rich in hits. Some 3.3% of all compounds tested hit in one or more screens of this group.

SMILES	PI5P4K alpha inh	LDHA inh	D3 ag	PI4K2A block	DRD3 antagonist
O=C(NN1C(=O)/C(=C/C=C/c2ccco2)SC1=S)c1ccccc1O	-78*	14	12	-24	2
C=CCNC(=S)NNC(=O)c1cccn(Cc2ccc(Cl)c(Cl)c2)c1=O	nt	-1	-38	10	?
COc1ccc2cc(/C=C3\SC(=S)NC3=O)c(N3CCOCC3)nc2c1	-62*	1	6	-4	3
CCOC(=O)c1c(CC(C)C)csc1NC(=O)COC(=O)c1ccc(O)cc1	-4	-5	36*	3	25
COc1ccc(OC)c(C2CC(=O)Nc3c2c(=O)nc(SC)n3C)c1 (stereo not given)	nt	5	nt	nt	nt
O=c1[nH]c(/C=C\c2cccnc2)c([N+](=O)[O-])c(=O)[nH]1	?	-4	-3	-3	-8
Cc1ccccc1NC(=O)CCSc1nnnn1-c1ccccc1	nt	6	31*	3	-23
N#CC1=C(N)Oc2n[nH]c(-c3cccs3)c2C1c1ccsc1 (stereo not given)	-56*	5	2	-15	-3
COc1ccc(-n2c(C)cc(C(=O)COC(=O)c3ccc(O)cc3O)c2C)cc1	-1	2	44*	-8	55
O=C(Nc1ccccc1)c1nnsc1S(=O)c1ccc(Cl)cc1 (stereo not given)	6	-6	-23	-9	-59*
COc1ccc(-c2coc3c(C(=O)NCc4ccco4)cccc23)c(C)c1	0	-9	-16	2	-1
CCOC(=O)c1nnn(C(CC)C(=O)Nc2cc(OC)ccc2OC)c1C(=O)OCC (stereo not given)	nt	-4	nt	nt	nt
Nc1c(Br)cc2c([nH]c(=O)c3ccccc32)c1Br	-66*	8	3	-6	5
Oc1cc(CNC2CCCCC2)c(O)cc1CNC1CCCCC1	-53*	33	-10	-6	-13
O=C(OC/C=C/c1ccccc1)C(c1ccccc1)c1ccccc1	nt	5	nt	nt	nt
CC(=O)Nc1nnc(CSCc2ccc(F)cc2)s1	1	-15	3	-2	-51*
OC(CSc1c(Cl)cccc1Cl)CN1CCN(c2ccc(F)cc2)CC1 (stereo not given)	nt	7	-39	2	-89*
COCCNC(=O)C1(C)CCCN(CCOc2ccc(Cl)cc2)C1 (stereo not given)	5	-7	-6	0	-55*
O=C(Nc1ccc(-c2ccccc2)cc1)c1ccccc1	-3	-6	3	-4	7
Cc1cccc(C(=O)OCCCN(C)C)c1	nt	-9	nt	nt	nt
O=C(CSc1nnc(SCc2ccc(Cl)cc2)s1)N/N=C/c1ccc(Cl)cc1Cl	-1	-9	0	-3	-9
COc1ccc(C)c(NC(=O)C2CC(=O)NC3=C2C(=O)CCC3)c1 (stereo not given)	1	-9	-5	4	-9
Cn1c(-c2ccc(Br)o2)nc2ccccc21	-25	-7	-13	-56*	-5
COc1cccc(-c2cc(C(=O)O)c3ccc(C)c(C)c3n2)c1	nt	-10	nt	nt	nt
O=C(Nc1ccc2nc(-c3ccccc3)[nH]c2c1)c1cccs1	nt	-2	-11	-1	-17
SMILES	PI5P4K alpha inh	LDHA inh	D3 ag	PI4K2A block	DRD3 antagonist
CCCCn1nnc(NC(=O)COc2ccc(CC)cc2)n1	nt	0	nt	nt	nt
Fc1ccc(NC(=S)NNc2ncc(C(F)(F)F)cc2Cl)c(F)c1	3	-1	5	-3	-75*
CCOC(=O)CSc1nc2ccccc2c(=O)n1NC(=O)c1ccccc1	nt	5	35*	0	7
O=C(O)c1ccc2c(c1)C(=O)N(Cc1ccc3c(c1)OCO3)C2=O	1	0	1	1	6
CCC(=O)c1ccccc1OCCN1CCN(CC)CC1	1	-17	0	-1	-24
O=C(Nc1noc2ccccc12)c1ccc(F)cc1	nt	-5	5	-56*	nt
NC(=O)c1c(NC(=O)CSc2nnc(-c3ccco3)n2-c2ccccc2)sc2c1CCC2	-65*	-8	-3	-15	9
COc1ccc(C(=O)Nc2ccc(-c3n[nH]c(=S)o3)cc2)cc1	-55*	-9	0	1	-16
Cc1cc(N2C(=O)C(O)=C(C(=O)c3cccs3)C2c2cccc(O)c2)no1 (stereo not given)	4	-6	0	-4	10
CC(=O)Nc1cc(-c2ccc(CO)cc2)cn2c(-c3ccc(F)cc3)cnc12	-23	1	-5	-4	-50*
N#Cc1c(N)nc(SCC(=O)NC2CCCCC2)c(C#N)c1-c1ccc(Cl)cc1	nt	-1	46*	-2	-12
CCOC(=O)N1CCN(C(=O)c2ccc3[nH]c(C)c(C)c3c2)CC1	-11	0	8	1	27
CCN1CCCC1CNC(=O)c1cc(NC(C)=O)c(N(C)C)cc1OC (stereo not given)	nt	-7	-9	4	-88*
COc1ccc(NC(=O)C(=O)NCCN(C)C)cc1N1CCCCS1(=O)=O	nt	-4	nt	nt	nt
N#Cc1cc(-c2cccc(Cl)c2)c[nH]c1=O	-6	-2	2	3	-17
Cc1cccc(N=C2NC(=O)/C(=C/c3cccnc3)S2)c1C	-22	-3	-4	0	-61*
COc1ccc(OC)c(CC(=O)Nc2ccc3c(c2)c(=O)n(C)n3Cc2cccc(C(F)(F)F)c2)c1	-7	-5	-19	1	-52*
CCOC(=O)CSC1=NC(=O)/C(=C/c2ccc(Br)cc2)S1	-55*	-11	-1	3	-4
N[C@@H](Cc1cc(I)c(Oc2cc(I)c(O)c(I)c2)c(I)c1)C(=O)O	-62*	-10	-26	-7	-26
COc1ccc(-c2noc(CN(C(=O)c3ccc4c(c3)OCO4)C(C)C)n2)cc1	-2	-3	91*	-19	9
CCC(=O)Nc1cc(C(=O)NCC2CCCN2CC)c(OC)cc1N(C)C (stereo not given)	nt	-1	-38	-2	-91*
CN(CCC(=O)NC(N)=O)C(c1ccccc1)c1ccccc1	nt	8	nt	nt	nt
C=CCNC(=O)C(C#N)c1nc2ccccc2nc1N1CCCCC1 (stereo not given)	nt	-3	nt	nt	nt
O=C1/C(=C/c2ccc(OC(F)F)cc2)CCc2ccccc21	nt	13	nt	nt	nt
CCCc1cc(=O)[nH]c(SCc2noc(-c3ccc(Cl)cc3)n2)n1	nt	4	nt	nt	nt
C=CCc1cc(Cl)ccc1OCCOCCNC(C)CC (stereo not given)	12	-19	-16	5	?
CC(OCC(O)CNCC1COc2ccccc2O1)c1ccc(Cl)cc1 (stereo not given)	23	-11	-3	1	-68*
Cc1nc(N2CCCCC2)sc1C(=O)c1cccc([N+](=O)[O-])c1	-2	-4	5	4	8
CCOC(=O)C1CCN(Cc2ccc(N(C)C)cc2)CC1	0	-3	-8	0	-51*
